According to PubChem BioAssay AID1159580 (chemical genetic matrix, 2015):
In all, about 5,500 compounds went through this assay and about 2,000 (36%) were called active. About 18% were inconclusive and are not listed. Cut-off read from the data, not from the text of the source: active = normalized growth mostly below about 0.91 (no sharp cut-off); inconclusive = no clear call, values can overlap the other calls; inactive = mostly above about 0.92. Some of the results follow.

Assay: chemical genetic growth profiling, strain panel (AID 1159580);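 note: tested at 20 µM; growth read once vehicle control cultures reached saturation at 30 °C; 1 = growth at the plate median or of vehicle wells; lower values mean less growth of the strain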
Settings: growth OD

Measured: normalized growth

CCC(=O)O[C@]1(C(=O)CCl)[C@@H](C)CC2C3CCC4=CC(=O)C=C[C@]4(C)[C@@]3(F)[C@@H](O)C[C@@]21C (stereo partly specified)
inactive: S. cerevisiae deletion strains, locus YJR043C, strain POL32, hits give low values 0.982 | S. cerevisiae deletion strains, locus YJR066W, strain TOR1, hits give low values 0.952 | S. cerevisiae deletion strains, locus YKL009W, strain mrt4, hits give low values 1.01 | S. cerevisiae deletion strains, locus YKL068W, hits give low values 0.972 | S. cerevisiae deletion strains, locus YKL085W, strain MDH1 (second series), hits give low values 0.985 | S. cerevisiae deletion strains, locus YKL085W, strain MDH1, hits give low values 0.985 | S. cerevisiae deletion strains, locus YKL160W, strain elf1, hits give low values 1.02 | S. cerevisiae deletion strains, locus YKL190W, strain CNB1, hits give low values 0.981 | S. cerevisiae deletion strains, locus YKR001C, strain vps1, hits give low values 0.988 | S. cerevisiae deletion strains, locus YKR026C, strain gcn3, hits give low values 1.03 | S. cerevisiae deletion strains, locus YKR091W, strain srl3, hits give low values 1.02 | S. cerevisiae deletion strains, locus YLL001W, strain dnm1, hits give low values 1.02 | S. cerevisiae deletion strains, locus YLL026W, hits give low values 1.01 | S. cerevisiae deletion strains, locus YLL041C, strain sdh2, hits give low values 1.01 | S. cerevisiae deletion strains, locus YLR027C, strain aat2, hits give low values 1.02 | S. cerevisiae deletion strains, locus YLR039C, strain RIC1, hits give low values 0.959 | S. cerevisiae deletion strains, locus YLR058C, strain SHM2, hits give low values 0.983 | S. cerevisiae deletion strains, locus YLR102C, strain apc9, hits give low values 0.985 | S. cerevisiae deletion strains, locus YLR113W, strain HOG1, hits give low values 0.982 | S. cerevisiae deletion strains, locus YLR221C, strain rsa3, hits give low values 1.03 | S. cerevisiae deletion strains, locus YLR258W, strain gsy2, hits give low values 1.02 | S. cerevisiae deletion strains, locus YLR262C, strain YPT6 (second series), hits give low values 1.02 | S. cerevisiae deletion strains, locus YLR262C, strain YPT6, hits give low values 0.941 | S. cerevisiae deletion strains, locus YLR268W, strain sec22, hits give low values 0.961 | S. cerevisiae deletion strains, locus YLR320W, strain mms22, hits give low values 1.04 | S. cerevisiae deletion strains, locus YLR330W, strain CHS5, hits give low values 0.971 | S. cerevisiae deletion strains, locus YLR342W, strain FKS1 (second series), hits give low values 0.999 | S. cerevisiae deletion strains, locus YLR342W, strain FKS1, hits give low values 1.02 | S. cerevisiae deletion strains, locus YLR357W, strain rsc2, hits give low values 1.05 | S. cerevisiae deletion strains, locus YLR370C, strain arc18, hits give low values 1.02 | S. cerevisiae deletion strains, locus YLR371W, strain rom2, hits give low values 0.976 | S. cerevisiae deletion strains, locus YLR384C, strain iki3, hits give low values 1.04 | S. cerevisiae deletion strains, locus YLR418C, strain cdc73, hits give low values 0.969 | S. cerevisiae deletion strains, locus YML016C, strain PPZ1, hits give low values 0.988 | S. cerevisiae deletion strains, locus YML032C, strain rad52, hits give low values 0.985 | S. cerevisiae deletion strains, locus YML120C, strain ndi1, hits give low values 1 | S. cerevisiae deletion strains, locus YML124C, strain tub3, hits give low values 0.993 | S. cerevisiae deletion strains, locus YMR058W, strain fet3, hits give low values 1.02 | S. cerevisiae deletion strains, locus YMR078C, strain ctf18, hits give low values 0.983 | S. cerevisiae deletion strains, locus YMR125W, strain sto1, hits give low values 1.02 | S. cerevisiae deletion strains, locus YMR129W, hits give low values 1.02 | S. cerevisiae deletion strains, locus YMR205C, strain PFK2, hits give low values 1.04 | S. cerevisiae deletion strains, locus YMR223W, strain ubp8, hits give low values 0.982 | S. cerevisiae deletion strains, locus YMR231W, strain pep5, hits give low values 1.02 | S. cerevisiae deletion strains, locus YMR263W, strain SAP30, hits give low values 0.987 | S. cerevisiae deletion strains, locus YMR307W, strain GAS1, hits give low values 0.87 | S. cerevisiae deletion strains, locus YNL067W, strain RPL9B, hits give low values 0.992 | S. cerevisiae deletion strains, locus YNL071W, strain lat1, hits give low values 1.02 | S. cerevisiae deletion strains, locus YNL183C, strain NPR1, hits give low values 0.935 | S. cerevisiae deletion strains, locus YNL209W, strain ssb2, hits give low values 1.01 | S. cerevisiae deletion strains, locus YNL233W, strain BNI4, hits give low values 1.01 | S. cerevisiae deletion strains, locus YNL248C, strain rpa49, hits give low values 1.02 | S. cerevisiae deletion strains, locus YNL250W, strain rad50, hits give low values 0.988 | S. cerevisiae deletion strains, locus YNL271C, strain bni1, hits give low values 0.963 | S. cerevisiae deletion strains, locus YNL298W, strain CLA4, hits give low values 0.964 | S. cerevisiae deletion strains, locus YNL307C, strain MCK1, hits give low values 0.987 | S. cerevisiae deletion strains, locus YNL322C, strain KRE1 (second series), hits give low values 1.03 | S. cerevisiae deletion strains, locus YNL322C, strain KRE1, hits give low values 0.988 | S. cerevisiae deletion strains, locus YNR049C, strain mso1, hits give low values 1.01 | S. cerevisiae deletion strains, locus YNR052C, strain pop2, hits give low values 0.988 | S. cerevisiae deletion strains, locus YOL006C, strain TOP1, hits give low values 0.958 | S. cerevisiae deletion strains, locus YOL012C, strain htz1 0.831 | S. cerevisiae deletion strains, locus YOL147C, strain pex11, hits give low values 0.986 | S. cerevisiae deletion strains, locus YOR001W, strain rrp6, hits give low values 1.03 | S. cerevisiae deletion strains, locus YOR061W, strain CKA2, hits give low values 0.978 | S. cerevisiae deletion strains, locus YOR069W, strain VPS5, hits give low values 0.978 | S. cerevisiae deletion strains, locus YOR070C, strain gyp1, hits give low values 1.02 | S. cerevisiae deletion strains, locus YOR080W, strain dia2, hits give low values 1.03 | S. cerevisiae deletion strains, locus YOR083W, strain WHI5, hits give low values 1.02 | S. cerevisiae deletion strains, locus YOR106W, strain vam3, hits give low values 1.02 | S. cerevisiae deletion strains, locus YOR136W, strain idh2, hits give low values 0.995 | S. cerevisiae deletion strains, locus YOR144C, strain elg1, hits give low values 0.997 | S. cerevisiae deletion strains, locus YOR184W, strain ser1, hits give low values 0.986 | S. cerevisiae deletion strains, locus YOR231W, strain MKK1, hits give low values 0.959 | S. cerevisiae deletion strains, locus YOR265W, strain rbl2, hits give low values 1.02 | S. cerevisiae deletion strains, locus YOR270C, strain vph1, hits give low values 0.984 | S. cerevisiae deletion strains, locus YOR290C, strain snf2, hits give low values 1.02 | S. cerevisiae deletion strains, locus YOR316C, strain cot1, hits give low values 0.991 | S. cerevisiae deletion strains, locus YPL051W, strain arl3, hits give low values 1.02 | S. cerevisiae deletion strains, locus YPL055C, strain LGE1, hits give low values 1.01 | S. cerevisiae deletion strains, locus YPL078C, strain atp4, hits give low values 1.02 | S. cerevisiae deletion strains, locus YPL106C, strain sse1, hits give low values 1.06 | S. cerevisiae deletion strains, locus YPL240C, strain hsp82, hits give low values 1.01 | S. cerevisiae deletion strains, locus YPL241C, strain CIN2, hits give low values 0.981 | S. cerevisiae deletion strains, locus YPL256C, strain CLN2, hits give low values 0.961 | S. cerevisiae deletion strains, locus YPR119W, strain clb2, hits give low values 0.981 | S. cerevisiae deletion strains, locus YPR141C, strain kar3, hits give low values 0.967 | S. cerevisiae deletion strains, locus YPR163C, strain tif3, hits give low values 0.956 | S. cerevisiae deletion strains, locus YPR167C, strain met16, hits give low values 0.978 | S. cerevisiae deletion strains, strain wtn01, hits give low values 0.998 | S. cerevisiae strains, strain wild type, hits give low values 0.98
